Our source for the growth values is PubChem BioAssay (NCI).

What all share (assay): NCI-60 one-dose screen, 48 h (100 = growth as untreated, 0 = no growth, -100 = all killed)
Common to all, as to conditions: 10 µM

For assay [1], the system named is NCI-H23 lung.
Assay [2] deals with NCI-H226 lung.
For assay [3], the system named is NCI-H322M lung.
Assay [4] has as its system HOP-62 NSCLC.
In assay [5] the test system is NCI-H460 lung.
Assay [6] relates to HOP-92 NSCLC.
The subject of assay [7] is NCI-H522 lung.
In assay [8] the test system is A549/ATCC NSCLC.
In assay [9] the test system is 786-0 renal.
For assay [10], the system named is COLO 205 colon.
In assay [11] the test system is DU-145 prostate.
Assay [12] has as its system K-562 leukemia.
The test system of assay [13] is MALME-3M melanoma.
Assay [14] relates to MDA-MB-231 breast.
The subject of assay [15] is RXF 393 renal.
The subject of assay [16] is SF-268 CNS.
In assay [17] the test system is SF-295 CNS.
In assay [18] the test system is SF-539 CNS.
In assay [19] the test system is UACC-257 melanoma.
Assay [20] has as its system M14 melanoma.

The panel holds about 83,000 compounds, 20% with a hit somewhere; the sample as a whole holds those more often.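 96-well plates, one dose, 48 hours. Percent growth reported; active if below 10.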 A number with no mark means an inactive call. Active and inactive are the calls of the source.

Consider `Cc1ccc(NC(=O)/C=N/O)cc1C`, for which the growth is 94.6% in assay [1]; 53.2% in assay [2]; 102% in [3]; 92.7% in assay [4]; 103% in assay [5]; 82.3% in [6]. In addition, the growth in [7] is 93%; in assay [8] it was 94%; in assay [9], 101%; in assay [10], 105%; in [11], 104%; in assay [12] it was 95.6%. For the same compound, the growth in [13] was 108%; in assay [14] it was 95.9%; in assay [15], 99.6%; in assay [16] it was 104%; in assay [17], 85.4%; in assay [18], 96.4%. Moreover, the growth in [19] was 96.4%; in assay [20], 101%.
For the compound `Fc1ccc(Nc2ccnc(N3CCN(c4ccnc5cc(Cl)ccc45)CC3)n2)cc1`, the growth in [1] is 44.5%; in [2] it was 54%; in assay [3], 65.5%; in [4], 62.8%; in assay [5] it was 38%; in [6], -7.36% (active). The growth is 43.4% in [7]; 25% in assay [8]; 37.1% in assay [9]; 34.7% in assay [10]; 77% in assay [11]; 16% in [12]. Also, the growth in [13] was 52.9%; in assay [14] it was 56%; in assay [15] it was 66.7%; in [16], 72.4%; in assay [17], 39.6%; in assay [18] it was 51.4%. For the same compound, the growth in assay [19] is 61.1%; in assay [20] it was 43.4%.
Turning to `O=C1/C(=C/c2ccc(O)cc2)CSc2ccc(Cl)cc21`, the growth in assay [1] is 91.3%; in assay [2], 82.2%; in assay [3] it was 92.3%; in [4], 90.9%; in assay [5] it was 96.5%; in assay [6], 75.6%. In addition, the growth in assay [7] is -26.2% (active); in assay [8] it was 86.7%; in [9], 85.5%; in assay [10] it was 108%; in assay [11], 102%; in [12], 64%. Besides, the growth is 111% in [13]; 77.5% in assay [14]; 91.1% in assay [15]; 93% in assay [16]; 91.6% in assay [17]; 85.5% in assay [18]. Also, the growth in assay [19] was 100%; in assay [20], 88.8%.
As to `CC1(CO)CCCC12OCCO2` (stereo not given), the growth in assay [1] is 106%; in assay [2], 99.7%; in [3], 107%; in assay [4], 100%; in assay [5], 105%; in assay [6] it was 120%. The growth in [7] is 93%; in assay [8] it was 101%; in assay [9], 102%; in [10] it was 114%; in assay [11], 117%; in assay [12] it was 100%. Further, the growth in assay [13] was 113%; in assay [14] it was 104%; in assay [15], 100%; in assay [16], 110%; in [17] it was 82.3%; in [18], 96.2%. The growth in [19] was 99.8%; in [20] it was 106%.
For the compound `COc1ccc2oc(=O)cc(C3c4ccc([nH]4)C(c4cc(=O)oc5ccc(OC)cc45)c4ccc([nH]4)C(c4cc(=O)oc5ccc(OC)cc45)c4ccc([nH]4)C(c4cc(=O)oc5ccc(OC)cc45)c4ccc3[nH]4)c2c1` (stereo not given), the growth in [1] was -12.4% (active); in [2] it was 15.8%; in assay [3] it was 27.9%; in [4] it was 17.6%; in [5], 6.39% (active); in [6], 41.8%. The growth is -71.9% (active) in assay [7]; 41.1% in [8]; -24% (active) in assay [9]; -76.7% (active) in assay [10]; -19.3% (active) in [11]; -20.5% (active) in assay [12]. Moreover, the growth in assay [13] is 2.83% (active); in assay [14], -16.5% (active); in [15], -77.3% (active); in assay [16] it was 20.4%; in assay [17], 9.08% (active); in assay [18], -26.9% (active). Moreover, the results for the growth in assay [19] and in [20] were 33.7% and 3.08% (active), respectively.
Take `CNC(=O)c1cc(Oc2ccc(NC(=O)Nc3ccc(Cl)c(OC(C)C)c3)c(F)c2)ccn1`: the growth in [1] was 28.1%; in [2], 52.5%; in [3] it was 81.1%; in assay [4], 69.3%; in assay [5], 61.1%; in assay [6] it was 60.1%. Besides, the growth in assay [7] is 25.3%; in assay [8] it was 44.5%; in [9], 107%; in [10] it was 33.5%; in assay [11], 76.8%; in assay [12], 21.8%. Besides, the growth was 38.3% in assay [13]; 59.4% in [14]; 87.6% in assay [15]; 58.3% in assay [16]; 33.3% in assay [17]; 66.9% in [18]. The growth in assay [19] was 26.9%; in [20] it was 36.1%.
